Measured values reported in PubChem BioAssay AID1159580 (chemical genetic matrix, 2015).
Values joined by “and” are separate entries in the source; they are usually repeats but may differ in a detail not shown here. Identical values can stand only once. In all, about 5,500 compounds went through this assay and about 2,000 (36%) were called active. Not shown: some 18% with an inconclusive outcome. Rule as the data show it: active = normalized growth mostly below about 0.91 (no sharp cut-off); inconclusive = no clear call, values can overlap the other calls; inactive = mostly above about 0.92. Some of the results follow.

Assay: chemical genetic growth profiling, strain panel (AID 1159580);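 also: tested at 20 µM; growth read once vehicle control cultures reached saturation at 30 °C; 1 = growth at the plate median or of vehicle wells; lower values mean less growth of the strain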
Conditions: growth OD

Measured: normalized growth

CC1=C(/C=C/C(C)=C/C=C/C(C)=C/C(=O)O)C(C)(C)CCC1
active: S. cerevisiae deletion strains, locus YLR262C, strain YPT6 (second series), hits give low values 0.827 | S. cerevisiae deletion strains, locus YOR083W, strain WHI5, hits give low values 0.883
inactive: S. cerevisiae deletion strains, locus YJR075W, strain HOC1, hits give low values 1.01 | S. cerevisiae deletion strains, locus YKL009W, strain mrt4, hits give low values 0.992 | S. cerevisiae deletion strains, locus YKL068W, hits give low values 1.02 | S. cerevisiae deletion strains, locus YKL085W, strain MDH1 (second series), hits give low values 1.02 | S. cerevisiae deletion strains, locus YKL085W, strain MDH1, hits give low values 1.02 | S. cerevisiae deletion strains, locus YKL160W, strain elf1, hits give low values 0.93 | S. cerevisiae deletion strains, locus YKL190W, strain CNB1, hits give low values 1.01 | S. cerevisiae deletion strains, locus YKR001C, strain vps1, hits give low values 1.02 | S. cerevisiae deletion strains, locus YKR026C, strain gcn3, hits give low values 1.01 | S. cerevisiae deletion strains, locus YKR091W, strain srl3, hits give low values 1.01 | S. cerevisiae deletion strains, locus YLL001W, strain dnm1, hits give low values 0.963 | S. cerevisiae deletion strains, locus YLL026W, hits give low values 0.996 | S. cerevisiae deletion strains, locus YLL041C, strain sdh2, hits give low values 1.02 | S. cerevisiae deletion strains, locus YLR027C, strain aat2, hits give low values 0.966 | S. cerevisiae deletion strains, locus YLR039C, strain RIC1, hits give low values 0.945 | S. cerevisiae deletion strains, locus YLR058C, strain SHM2, hits give low values 1.01 | S. cerevisiae deletion strains, locus YLR102C, strain apc9, hits give low values 1.04 | S. cerevisiae deletion strains, locus YLR113W, strain HOG1, hits give low values 0.978 | S. cerevisiae deletion strains, locus YLR221C, strain rsa3, hits give low values 0.982 | S. cerevisiae deletion strains, locus YLR258W, strain gsy2, hits give low values 0.972 | S. cerevisiae deletion strains, locus YLR262C, strain YPT6, hits give low values 0.93 | S. cerevisiae deletion strains, locus YLR268W, strain sec22, hits give low values 1 | S. cerevisiae deletion strains, locus YLR320W, strain mms22, hits give low values 0.935 | S. cerevisiae deletion strains, locus YLR330W, strain CHS5, hits give low values 1.01 | S. cerevisiae deletion strains, locus YLR342W, strain FKS1 (second series), hits give low values 1.02 | S. cerevisiae deletion strains, locus YLR342W, strain FKS1, hits give low values 0.922 | S. cerevisiae deletion strains, locus YLR357W, strain rsc2, hits give low values 0.94 | S. cerevisiae deletion strains, locus YLR370C, strain arc18, hits give low values 0.989 | S. cerevisiae deletion strains, locus YLR371W, strain rom2, hits give low values 1.03 | S. cerevisiae deletion strains, locus YLR384C, strain iki3, hits give low values 0.995 | S. cerevisiae deletion strains, locus YLR418C, strain cdc73, hits give low values 1.05 | S. cerevisiae deletion strains, locus YML016C, strain PPZ1, hits give low values 1.01 | S. cerevisiae deletion strains, locus YML032C, strain rad52, hits give low values 1.03 | S. cerevisiae deletion strains, locus YML120C, strain ndi1, hits give low values 1.01 | S. cerevisiae deletion strains, locus YML124C, strain tub3, hits give low values 1.03 | S. cerevisiae deletion strains, locus YMR058W, strain fet3, hits give low values 0.948 | S. cerevisiae deletion strains, locus YMR078C, strain ctf18, hits give low values 1.04 | S. cerevisiae deletion strains, locus YMR125W, strain sto1, hits give low values 1 | S. cerevisiae deletion strains, locus YMR129W, hits give low values 1 | S. cerevisiae deletion strains, locus YMR205C, strain PFK2, hits give low values 0.965 | S. cerevisiae deletion strains, locus YMR223W, strain ubp8, hits give low values 1.02 | S. cerevisiae deletion strains, locus YMR231W, strain pep5, hits give low values 1.01 | S. cerevisiae deletion strains, locus YMR263W, strain SAP30, hits give low values 1 and 0.999 | S. cerevisiae deletion strains, locus YMR307W, strain GAS1, hits give low values 1.02 | S. cerevisiae deletion strains, locus YNL067W, strain RPL9B, hits give low values 1 | S. cerevisiae deletion strains, locus YNL071W, strain lat1, hits give low values 0.957 | S. cerevisiae deletion strains, locus YNL128W, strain TEP1, hits give low values 1.02 | S. cerevisiae deletion strains, locus YNL153C, strain GIM3, hits give low values 1.01 | S. cerevisiae deletion strains, locus YNL175C, strain NOP13, hits give low values 1.05 | S. cerevisiae deletion strains, locus YNL183C, strain NPR1, hits give low values 0.905 | S. cerevisiae deletion strains, locus YNL197C, strain WHI3, hits give low values 1.04 | S. cerevisiae deletion strains, locus YNL209W, strain ssb2, hits give low values 0.973 | S. cerevisiae deletion strains, locus YNL224C, strain SQS1, hits give low values 1.03 | S. cerevisiae deletion strains, locus YNL233W, strain BNI4, hits give low values 1.01 | S. cerevisiae deletion strains, locus YNL248C, strain rpa49, hits give low values 0.955 | S. cerevisiae deletion strains, locus YNL250W, strain rad50, hits give low values 1.03 | S. cerevisiae deletion strains, locus YNL271C, strain bni1, hits give low values 1.03 | S. cerevisiae deletion strains, locus YNL298W, strain CLA4, hits give low values 1.03 | S. cerevisiae deletion strains, locus YNL307C, strain MCK1, hits give low values 1.01 | S. cerevisiae deletion strains, locus YNL322C, strain KRE1 (second series), hits give low values 0.989 | S. cerevisiae deletion strains, locus YNL322C, strain KRE1, hits give low values 1.01 and 1 | S. cerevisiae deletion strains, locus YNR049C, strain mso1, hits give low values 1.01 | S. cerevisiae deletion strains, locus YNR052C, strain pop2, hits give low values 1.04 | S. cerevisiae deletion strains, locus YOL006C, strain TOP1, hits give low values 1.04 | S. cerevisiae deletion strains, locus YOL012C, strain htz1 1.82 | S. cerevisiae deletion strains, locus YOL147C, strain pex11, hits give low values 1.03 | S. cerevisiae deletion strains, locus YOR001W, strain rrp6, hits give low values 0.978 | S. cerevisiae deletion strains, locus YOR061W, strain CKA2, hits give low values 1.01 | S. cerevisiae deletion strains, locus YOR069W, strain VPS5, hits give low values 1.01 | S. cerevisiae deletion strains, locus YOR070C, strain gyp1, hits give low values 0.975 | S. cerevisiae deletion strains, locus YOR080W, strain dia2, hits give low values 0.999 | S. cerevisiae deletion strains, locus YOR083W, strain WHI5 (second series), hits give low values 1.02 | S. cerevisiae deletion strains, locus YOR106W, strain vam3, hits give low values 0.935 | S. cerevisiae deletion strains, locus YOR136W, strain idh2, hits give low values 1.04 | S. cerevisiae deletion strains, locus YOR144C, strain elg1, hits give low values 1.04 | S. cerevisiae deletion strains, locus YOR184W, strain ser1, hits give low values 1.03 | S. cerevisiae deletion strains, locus YOR231W, strain MKK1, hits give low values 0.992 | S. cerevisiae deletion strains, locus YOR265W, strain rbl2, hits give low values 1.01 | S. cerevisiae deletion strains, locus YOR270C, strain vph1, hits give low values 0.926 | S. cerevisiae deletion strains, locus YOR290C, strain snf2, hits give low values 0.952 | S. cerevisiae deletion strains, locus YOR316C, strain cot1, hits give low values 1.02 | S. cerevisiae deletion strains, locus YPL051W, strain arl3, hits give low values 0.932 | S. cerevisiae deletion strains, locus YPL055C, strain LGE1, hits give low values 1.01 and 0.999 | S. cerevisiae deletion strains, locus YPL078C, strain atp4, hits give low values 0.943 | S. cerevisiae deletion strains, locus YPL106C, strain sse1, hits give low values 0.987 | S. cerevisiae deletion strains, locus YPL240C, strain hsp82, hits give low values 0.992 | S. cerevisiae deletion strains, locus YPL241C, strain CIN2, hits give low values 1.01 | S. cerevisiae deletion strains, locus YPL256C, strain CLN2, hits give low values 1.04 | S. cerevisiae deletion strains, locus YPR119W, strain clb2, hits give low values 1.03 | S. cerevisiae deletion strains, locus YPR141C, strain kar3, hits give low values 1.05 | S. cerevisiae deletion strains, locus YPR163C, strain tif3, hits give low values 1.04 | S. cerevisiae deletion strains, locus YPR167C, strain met16, hits give low values 1.03 | S. cerevisiae deletion strains, strain wtn01, hits give low values 1.04 | S. cerevisiae strains, strain wild type, hits give low values 1
